SMILES strings stand for the structures. Unmarked numbers belong to inactive results. Results filed as inconclusive are left out. Activity calls are given as the source filed them. Unless noted, the call rests on the fitted dose curve; in most records, active means well fitted curve in the direction sought with a large enough effect; inconclusive means small, poorly fitted or top-dose-only effect, or another doubt; inactive means no such curve, though single readings can be large; an effect the other way counts as inactive or inconclusive.

Assay [1] can be described thus: Cell Viability - HepG2 (AID 433; calls by dose curve;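 further: potency for ATP loss meaning cytotoxicity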). Conditions: qHTS. The procedure, abridged:
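Cytotoxicity is scored as loss of intracellular ATP in HepG2 cells exposed to compounds for 40 h. Concentration-response curves, normalized to DMSO and 100 uM tamoxifen, give AC50 values.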
(In general: Quantitative high-throughput screening tests each substance at several concentrations.)

Assay [2] in a line: Cellular Toxicity (caspase-3) SHSY5Y (AID 657). Conditions: SH-SY5Y caspase-3 activation; series mostly up to 91.7 µM. In a few lines: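 Cells plated and incubated 5 h at 37 °C, dosed over a concentration range, incubated 16 h, then given Caspase-Glo 3/7 reagent for 1 h at room temperature before luminescence reading. Staurosporine (10 uM) defined full stimulation.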
Assay [3] can be described thus: MultiTox-Fluor Cytotoxicity Assay - LYMP1-003 - Dead Cells (AID 961). Further: nearly all actives have a fitted effect of over 70% in size. Conditions: LYMP1-003 lymphoblastoid cells, dead-cell protease fluorescence; series mostly up to 92.2 µM. In a few lines: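 LYMP1-003 human lymphoblastoid cells (2500/well) exposed to compound 16 h at 37 C in complete medium; dead-cell protease read with bis-AAF-R110 fluorescence (Ex/Em 485/520) after 60 min at room temperature. Normalized to DMSO and 15 uM tetraoctylammonium bromide; AC50 from Hill fit.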

The nature of assay [4]: Cell Viability - LYMP2-009 (AID 968).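 Further: cells exposed to compound for 24 h at 37 °C; nearly all actives have a fitted effect of over 55% in size.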 Conditions: LYMP2-009 lymphoblastoid cell viability; series mostly up to 92.2 µM.
A short description of assay [5]: Cell Viability - LYMP2-017 (AID 972).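 Further: cells exposed to compound for 24 hours at 37 °C; nearly all actives have a fitted effect of over 55% in size.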 The conditions noted are these: LYMP2-017 lymphoblastoid cell viability; series mostly up to 92.2 µM. In a few lines: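 Steps: plate 2500 lymphoblastoid cells per well; incubate 5 hr at 37 C; add compound across a concentration series and incubate 24 hr at 37 C; add CellTiter-Glo and read luminescence after 30 min at room temperature; fit Hill curves for AC50.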

A short description of assay [6]: Cell Viability - LYMP2-021 (AID 974).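 Further: compound exposure lasts 24 hours at 37 °C; nearly all actives have a fitted effect of over 55% in size.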 The conditions noted are these: LYMP2-021 lymphoblastoid cells viability; series mostly up to 92.2 µM. The procedure, abridged:
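Concentration-response cytotoxicity in a human lymphoblastoid line: 24 hr treatment at 37 C in complete culture medium, tetraoctylammonium bromide as positive control, luminescent ATP quantitation as viability measure.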

Assay [7] can be described thus: Cell Viability - LYMP2-025 (AID 976).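 Further: cells exposed to compound for 24 h at 37 °C.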 Conditions: LYMP2-025 lymphoblastoid cell viability; series mostly up to 92.2 µM. In a few lines: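 In qHTS format, LYMP2-025 lymphoblastoid cells in complete culture medium received compound for 24 hr; ATP-based CellTiter-Glo signal gave viability, with AC50 derived by Hill equation.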
A short description of assay [8]: Cell Viability - LYMP2-007 (AID 979).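 Further: cells exposed to compound for 24 h before reading; nearly all actives have a fitted effect of over 60% in size.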 Conditions: LYMP2-007 lymphoblastoid cell viability; series mostly up to 92.2 µM. In a few lines:
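Acute toxicity is scored as a concentration-dependent fall in intracellular ATP in human lymphoblastoid cells treated 24 hr at 37 C, measured by luciferase luminescence; Hill-equation modelling yields AC50.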

Assay [9] can be described thus: Cell Viability - LYMP2-012 (AID 982).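 Further: cellular ATP by luciferase luminescence where a drop means cytotoxicity; cells exposed to compound for one day before reading; nearly all actives have a fitted effect of over 55% in size.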 Conditions: LYMP2-012 lymphoblastoid cell viability qHTS; series mostly up to 92.2 µM.
Assay [10] is described as follows: Cell Viability - LYMP2-020 (AID 986). The conditions noted are these: series mostly up to 92.2 µM. The procedure, abridged: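 Acute cytotoxicity in a human lymphoblastoid line is scored as a concentration-dependent fall in cellular ATP after 24 hr at 37 C in complete medium. The positive control is tetraoctylammonium bromide, and potency is given as Hill-fit AC50.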

Assay [11] has as its target Voltage-gated inwardly rectifying potassium channel KCNH2 (Homo sapiens) (UniProt Q12809). Briefly: qHTS Assay for Small Molecule Inhibitors of the Human hERG Channel Activity (AID 588834).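 Further: lower thallium flux fluorescence means stronger hERG block; nearly all actives have a fitted effect of over 50% in size.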 Conditions: U2OS BacMam hERG, FluxOR thallium flux fluorescence; series mostly up to 92.2 µM. The procedure, abridged:
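Measured: FluxOR fluorescence after thallium stimulation in U2OS cells transduced with hERG by baculovirus. Compounds pre-incubated around 10 min; medium Opti-MEM with 2% FCS. AC50 from Hill equation.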

Assay [12] is described as follows: qHTS assay for small molecule disruptors of the mitochondrial membrane potential - 5 hr assay (AID 651755; calls by dose curve; further: nearly all actives have a fitted effect of over 40% in size). The conditions noted are these: JC-1-type ratio dye; series mostly up to 92.2 µM. In a few lines:
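HepG2 cells, attached overnight at 37C, were exposed to compound or DMSO for 5 hr at 37C, 5% CO2. Mito-MPS dye was then added for 30 min, and fluorescence read at 490/535 nm (monomers) and 540/590 nm (aggregates).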

A short description of assay [13]: qHTS assay for small molecule antagonists of the retinoid-related orphan receptor gamma (ROR-gamma) signaling pathway - cell viability counter screen (AID 720652; active means well fitted curve in the direction sought with a large enough effect in the repeat runs; an effect the other way counts as inactive or inconclusive;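 further: compound exposure lasted 16 hr before ATP read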). Conditions: RORgamma reporter cell line viability counter screen; series mostly up to 92.2 µM. In a few lines:
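Cytotoxicity is quantified via intracellular ATP (CellTiter-Glo luminescence) in doxycycline-induced CHO ROR response element-luciferase reporter cells treated with compound for 16 hr at 37 C, 5% CO2.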

The test system of another assay is AA1029. The experiment in a line: qHTS profiling for inhibitors of Plasmodium falciparum proliferation (AID 504749). Further: nearly all actives have a fitted effect of over 60% in size. Conditions: P. falciparum in erythrocytes, SYBR Green DNA, 72 h; series mostly up to 28.7 µM. In a few lines: (§1)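 P. falciparum-infected erythrocytes (0.3% parasitemia, 2.5% hematocrit final) were exposed to compounds for 72 h at 37 C in 5% CO2, then lysed with SYBR Green buffer overnight at room temperature; parasite DNA fluorescence was normalized to artemisinin and DMSO controls.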

The test system of the next assay is ATS95. The description is as above. The conditions noted are these: P. falciparum in erythrocytes, SYBR Green DNA, 72 h; series mostly up to 28.7 µM. The procedure, abridged:
as §1

A further assay deals with CP291. The description is as above. The conditions noted are these: P. falciparum in erythrocytes, SYBR Green DNA, 72 h; series mostly up to 28.7 µM. The procedure, abridged:
as §1

The next assay has as its system CP335. Described as above. The conditions noted are these: P. falciparum in erythrocytes, SYBR Green DNA, 72 h; series mostly up to 28.7 µM. The procedure, abridged: as §1
A further assay has as its system DFO2036. The assay is described as above. Conditions: P. falciparum in erythrocytes, SYBR Green DNA, 72 h; series mostly up to 28.7 µM. In a few lines: as §1
The subject of another assay is P93_24. Described as above. Conditions: P. falciparum in erythrocytes, SYBR Green DNA, 72 h; series mostly up to 28.7 µM. The procedure, abridged:
as §1

The next assay deals with TAB165. The assay is described as above. The conditions noted are these: P. falciparum in erythrocytes, SYBR Green DNA, 72 h; series mostly up to 28.7 µM. The procedure, abridged:
as §1
Potency means the concentration at half of the fitted maximal effect.

Voltage-gated inwardly rectifying potassium channel KCNH2 (Homo sapiens), sequence (Q12809 whole entry, looked up): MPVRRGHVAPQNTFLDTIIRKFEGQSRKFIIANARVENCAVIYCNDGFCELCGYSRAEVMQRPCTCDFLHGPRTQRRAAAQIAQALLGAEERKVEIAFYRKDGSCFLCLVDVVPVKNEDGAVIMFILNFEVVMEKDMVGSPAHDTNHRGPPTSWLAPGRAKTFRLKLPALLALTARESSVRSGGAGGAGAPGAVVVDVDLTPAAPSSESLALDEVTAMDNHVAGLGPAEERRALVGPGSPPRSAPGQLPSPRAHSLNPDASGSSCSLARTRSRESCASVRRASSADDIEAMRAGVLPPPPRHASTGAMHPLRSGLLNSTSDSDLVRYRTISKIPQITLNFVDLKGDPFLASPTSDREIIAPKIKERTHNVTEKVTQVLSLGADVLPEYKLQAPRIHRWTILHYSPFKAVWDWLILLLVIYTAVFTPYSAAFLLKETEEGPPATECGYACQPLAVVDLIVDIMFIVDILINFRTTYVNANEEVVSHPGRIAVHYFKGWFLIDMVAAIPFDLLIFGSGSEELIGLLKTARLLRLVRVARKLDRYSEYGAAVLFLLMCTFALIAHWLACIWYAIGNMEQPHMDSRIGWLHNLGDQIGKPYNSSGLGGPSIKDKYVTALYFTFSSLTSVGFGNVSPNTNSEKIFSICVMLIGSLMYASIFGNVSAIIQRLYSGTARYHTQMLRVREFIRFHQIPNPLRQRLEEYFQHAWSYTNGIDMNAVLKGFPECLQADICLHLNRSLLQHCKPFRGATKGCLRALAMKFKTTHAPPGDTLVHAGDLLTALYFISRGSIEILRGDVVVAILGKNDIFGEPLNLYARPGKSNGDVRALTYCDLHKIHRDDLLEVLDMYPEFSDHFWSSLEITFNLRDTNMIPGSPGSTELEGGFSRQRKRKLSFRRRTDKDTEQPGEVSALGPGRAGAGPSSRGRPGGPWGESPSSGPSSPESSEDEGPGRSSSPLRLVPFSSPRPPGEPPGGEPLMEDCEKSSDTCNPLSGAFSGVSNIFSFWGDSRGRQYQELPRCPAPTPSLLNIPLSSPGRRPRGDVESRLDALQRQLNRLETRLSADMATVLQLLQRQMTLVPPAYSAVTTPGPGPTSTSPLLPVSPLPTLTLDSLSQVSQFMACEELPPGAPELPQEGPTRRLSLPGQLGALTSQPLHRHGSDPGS

Consider `O=C(O)C1C(C(=O)O)C2(Cl)C(Cl)=C(Cl)C1(Cl)C2(Cl)Cl` (stereo not given), for which, in assay [1], the Potency is greater than 92 µM. Also, the Potency result in [2], in [3], in assay [4], in [5], in assay [6] and in [7] was “inactive” throughout. The Potency result in assay [8], in assay [9], in assay [10], in assay [11], in assay [12] and in assay [13] was “inactive” in each case.

For `Nc1ccccc1C(=O)OCCc1ccccc1`, the Potency in assay [1] is greater than 92 µM. Also, the Potency entry in assay [2], in assay [3], in [4], in assay [5], in assay [6] and in assay [7] was “inactive” in each case. The Potency result in [8], in [9], in assay [10], in assay [12] and in assay [13] was “inactive” each time.

With `O=[N+]([O-])C(Br)Br`, the Potency entry in [2], in assay [3] and in [12] was “inactive” in each case. Further, the Potency was 12.6 µM (active) in assay [4]; 7.94 µM (active) in [5]; 10 µM (active) in assay [6]; 20 µM (active) in [7]; 10 µM (active) in [8]; 12.6 µM (active) in [9]. Moreover, the Potency in [10] was 12.6 µM (active); in [11] it was 50.1 µM (active); in assay [13], 18.8 µM (active).

On to `Clc1ccc(C(c2ccc(Cl)cc2)C(Cl)Cl)cc1`, for which the Potency was 50.1 µM (active) in [2], 22.4 µM (active) in assay [11] and 66.8 µM (active) in assay [12]. In addition, the Potency result in [4], in assay [5], in assay [6], in assay [7], in [8] and in assay [9] was “inactive” throughout. In addition, the Potency result in assay [10] was “inactive”.

For `CC(C)CC(C)Nc1ccc(Nc2ccccc2)cc1` (stereo not given), the Potency in assay [1] was greater than 92 µM; in [3], 50.1 µM (active); in assay [5], 50.1 µM (active); in assay [6], 50.1 µM (active); in assay [8], 39.8 µM (active); in assay [9], 39.8 µM (active). The Potency in assay [10] is 39.8 µM (active); in assay [11] it was 20 µM (active); in assay [13], 59.6 µM (active). Also, the Potency entry in assay [2] is “inactive”.

On to `Cc1ccc2ccccc2c1C`, for which the Potency in assay [1] was greater than 92 µM.

`CC1(C)[C@@H](C=C(Cl)Cl)[C@@H]1C(=O)OCc1c(F)c(F)cc(F)c1F`: the Potency entry in the assay with AA1029, with ATS95, with CP291, in the assay on CP335, in the assay on DFO2036 and in the assay on P93_24 was “inactive” each time. Besides, in the assay on TAB165, the Potency entry was “inactive”.

For the molecule `CCCCCC(O)C1C(=O)OC(C)C(O)\C=C/C=C\C=C/C=C\C=C(\C)C(O)C(O)C(O)CC(O)CC(O)CC(O)CC(O)CC1O` (stereo not given), the Potency entry in the assay with AA1029, in the assay on ATS95, with CP291, in the assay on CP335, with DFO2036 and in the assay on P93_24 was “inactive” each time. Besides, in the assay on TAB165, the Potency result was “inactive”.

For the molecule `C[C@@H]1CC[C@H]2[C@@H](C)C(=O)O[C@@H]3OC4(C)CC[C@@H]1C32OO4` (stereo not given in full), the Potency in the assay on AA1029 is 0.0112 µM (active); in the assay with ATS95, 0.0112 µM (active); in the assay with CP291, 0.0107 µM (active); with CP335, 0.0067 µM (active); in the assay on DFO2036, 0.0071 µM (active); in the assay with P93_24, 0.0035 µM (active). Further, the Potency with TAB165 is 0.0032 µM (active).

As to `Cc1ccc2c(c1)[C@@H]1CN(C)CC[C@H]1N2`, the Potency entry with AA1029, in the assay with ATS95, in the assay with CP291, with CP335, with DFO2036 and in the assay with P93_24 was “inactive” throughout. The Potency entry with TAB165 is “inactive”.

In the case of `CC1(C)S[C@@H]2[C@H](N)C(=O)N2C1C(=O)O` (stereo not given in full), the Potency entry in the assay on AA1029, in the assay with ATS95, with CP291, with CP335, in the assay on DFO2036 and in the assay on P93_24 was “inactive” each time. The Potency result with TAB165 was “inactive”.

With `COc1ccc2c3c1O[C@H]1[C@@H](O)C=C[C@H]4C(C2)NCCC341` (stereo not given in full), the Potency result in the assay with AA1029, in the assay on ATS95, in the assay with CP291, in the assay on CP335, in the assay on DFO2036 and in the assay on P93_24 was “inactive” throughout. The Potency result in the assay on TAB165 is “inactive”.

Values taken from PubChem BioAssay (NCATS).
